“And” between values parts separate entries of the source, which are not always exact repeats. Identical values can stand only once. In all, about 16,000 compounds went through this assay and about 5,800 (36%) were called active. Roughly 23% stayed inconclusive and do not appear here. Calls follow the shape of the dose curve; as a rule, active = well fitted curve in the direction sought with a large enough effect; inconclusive = small, poorly fitted or top-dose-only effect, or effect the other way; inactive = no such curve, though single readings can be large or run the other way. Some of the results follow. A structure can be active in one record and inactive in another.
target: Cytochrome P450 2C19 (Homo sapiens) (UniProt P33261); test: Cytochrome panel assay with activity outcomes; details: recombinant CYP, pro-luciferin dealkylation, luminescence, p450-cyp2c19; series mostly up to 57.1 µM; activity, negative = inhibition: at the top concentration
Protocol: The P450 gene superfamily is involved in the metabolism and clearance of xenobiotics. This assay used various human CYP P450 isozymes to measure the dealkylation of various pro-luciferin substrates to luciferin. The luciferin is then measured by luminescence after the addition of a luciferase detection reagent. Pro-luciferin substrate concentration in the assay was equal to its KM for its CYP P450 isozyme. Inhibitors and some substrates limit the production of luciferin, and decrease measured luminescence.
NCGC Assay Protocol Summary:
1, Reagent, 2 uL, Isozyme and Pro-Luciferin
2, Library compounds, 23 nl, 40 uM to 0.24 nM dilution series
3, Controls, 23 nl, Isozyme specific inhibitor
4, Reagent, 2 uL, NADPH regeneration solution
5, Incubation time, 60 min, Isozyme specific temperature
6, Reagent, 4ul, Detection reagent
7, Incubation time, 20 min, Isozyme specific temperature
8, Detection, 1 sec, ViewLux luminescent read
The luciferase-based P450-GloTM Screening Systems were obtained from Promega (Madison, WI) for CYP 1A2 (V9770), CYP 2C9 (V9790), CYP2 C19 (V9880), CYP 2D6 (V9890), and CYP 3A4 Luciferin-PPXE (V9910) and were adapted for 1,536-well microplates and an automated protocol. The control compounds furafylline for 1A2 (F124), sulfaphenazole for CYP 2C9 (S0758), ketoconazole for CYP 2C19 (K1003), quinidine for 2D6 (Q3625), and ketoconazole for 3A4 (K1003) were purchased from Sigma Aldrich (St. Louis, MO). Recombinant P450 enzymes were obtained from baculovirus constructs expressed in insect cells (BD/Gentest).
Medium-binding white solid Kalypsys plates used. Mixtures kept on ice. 1A2: 10 nM 1A2, 100 uM Luc-ME, 100 mM KPO4; 2C9: 10 nM 2C9, 100 uM Luc-H, 25 mM KPO4; 2C19: 5 nM 2C19, 10 uM Luc-H EGE, 50 mM KPO4; 2D6: 5 nM 2D6, 30 uM Luc-ME EGE, 100 mM KPO4; 3A4: 10 nM, 25 uM Luc-PPXE. All amounts are reflected in their final concentration, working concentration is 2x.
NADPH regeneration solution: 1.3 mM NADP+, 3.3 mM glucose-6-phosphate, 3.3 mM MgCl2, 0.4 U/mL glucose-6-phosphate dehydrogenase for all isozymes, 200 mM KPO4 for 3A4. Mixture prepared at RT but kept on ice during automated run.
RT incubation in auxilliary plate hotel for 1A2, 2D6, and 3A4; 37C for 2C9 and 2C19.
Keywords: P450, CYP1A2, CYP2C19, CYP2C9, CYP2D6, CYP3A4, Luciferase, MLSMR, MLSCN, NIH Roadmap, qHTS, NCGC
% is scaled to controls: 0 for no effect and ±100 for the full control effect.

Sequence of Cytochrome P450 2C19 (Homo sapiens) (P33261 whole entry, looked up): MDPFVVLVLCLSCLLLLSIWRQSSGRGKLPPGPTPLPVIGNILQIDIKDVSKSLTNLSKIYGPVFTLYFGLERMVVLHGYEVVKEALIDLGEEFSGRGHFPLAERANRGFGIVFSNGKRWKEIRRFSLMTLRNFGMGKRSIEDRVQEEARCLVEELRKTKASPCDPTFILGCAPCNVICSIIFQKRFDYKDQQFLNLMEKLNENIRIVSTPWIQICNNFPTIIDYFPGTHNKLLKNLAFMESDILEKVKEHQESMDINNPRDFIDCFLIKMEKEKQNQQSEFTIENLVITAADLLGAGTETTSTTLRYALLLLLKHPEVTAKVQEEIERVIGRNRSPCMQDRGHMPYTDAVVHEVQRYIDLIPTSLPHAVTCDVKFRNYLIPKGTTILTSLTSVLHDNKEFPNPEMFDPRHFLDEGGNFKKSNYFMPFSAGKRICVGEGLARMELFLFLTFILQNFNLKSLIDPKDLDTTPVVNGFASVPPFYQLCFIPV

| SMILES | AC50 | activity, negative = inhibition |
| --- | --- | --- |
| CCN(CC)C(=O)N[C@H]1C[C@H]2c3cccc4[nH]cc(c34)C[C@@H]2N(C)C1 | – | -1.43% (inactive) |
| CCOP(=O)(OCC)C(NC(C)=O)C(Cl)(Cl)Cl (stereo not given) | – | -27% (inactive) |
| C=C1[C@@H]2C[C@@]3([C@H]1O)[C@H]1C[C@@H]4[C@@]5(C)CC[C@H](O)[C@]4([C@H]1N(CC)C5)[C@H]3C[C@H]2O | – | 3.61% [at 25.6 µM] (inactive) |
| CCOC(=O)c1ncn2c1CN(C)C(=O)c1cc(F)ccc1-2 | 1580 nM (active) | – |
| O=c1cc(-c2ccc(O)cc2)oc2c([C@H]3O[C@@H](CO)[C@@H](O)[C@@H](O)[C@@H]3O)c(O)cc(O)c12 | – | 7.98% [at 25.6 µM] (inactive) |
| COc1ccc2c(c1)CCC1C2CC[C@]2(C)[C@H](NCCCCCCN3C(=O)C=CC3=O)CC[C@@H]12 (stereo not given in full) | – | 33.9% (inactive) |
| CCOC(=O)C1=C(C)OC(N)=C(C#N)C12C(=O)N(C)c1ccccc12 (stereo not given) | 28200 nM (active) | – |
| S=C(S)N1CCCC1 | 3980 nM (active) | – |
| COc1ccc(CCNc2cc(-c3ccccc3)nc3ncnn23)cc1 | 11200 nM (active) | – |
| CCCn1c(C)c(C(=O)c2cccc3ccccc23)c2ccccc21 | 10000 nM (active) | – |
| CC(C)Oc1cc(-n2c(=S)[nH]c3ccccc3c2=O)c(Cl)cc1Cl | 224 nM (active) | – |
| CN1[C@@H]2CC[C@H]1CC(NC(=O)c1nn(C)c3ccccc13)C2 (stereo not given in full) | – | -7.12% (inactive) |
| CNCCCc1ccccc1 | – | -25% (inactive) |
| CC(=O)N1CC[N+](C)(C)CC1 | – | -17.8% (inactive) |
| O=[N+]([O-])c1cc(-c2ccc([As](=O)(O)O)cc2)ccc1[As](=O)(O)O | – | 22.9% [at 11.4 µM] (inactive) |
| C[C@H]1CC[C@]2(OC1)O[C@@H]1C[C@@H]3[C@@H]4CC[C@H]5C[C@@H](O)CC[C@]5(C)[C@@H]4CC(=O)[C@@]3(C)[C@H]1[C@@H]2C | – | -0.0546% [at 25.6 µM] (inactive) |
| O=C(OC1CCN(CCCl)CC1)C(c1ccccc1)c1ccccc1 | – | -33.4% (inactive) |
| C[C@@H](N)Cn1ccc2cc(F)c(Cl)cc21 | – | -25.1% (inactive) |
| Cc1ccc(OP(=O)(Oc2ccc(C)cc2)N2C=Cc3ccccc3[C@H]2C#N)cc1 | 2510 nM (active) | – |
| C[C@@H]1O[C@H]1P(=O)(O)O | – | 28.4% (inactive) |

| SMILES | AC50 | activity, negative = inhibition |
| --- | --- | --- |
| COc1cc(CNC(=O)CCCC/C=C\C(C)C)ccc1O | inactive and 6.31 µM (active) | – |
| COc1ccc(C(=O)c2c(C)n(CCN3CCOCC3)c3cc(I)ccc23)cc1 | – | 7.54% (inactive) |
| O=C1NCN(c2ccccc2)C12CCN(C[C@H]1COc3ccccc3O1)CC2 | 7940 nM (active) | – |
| CCCCN1C(=O)C(C2c3ccccc3C(=O)N2Cc2ccccc2)C(=O)NC1=S (stereo not given) | 25100 nM (active) | – |
| Cc1nc2ccccc2cc1C[N+]12CN3CN(CN(C3)C1)C2 | – | -23.7% [at 11.4 µM] (inactive) |
| COc1cc2c(cc1OC)[C@@]13CCN4CC5=CCO[C@H](CC(=O)O)[C@@H]([C@H]1N2)[C@H]5C[C@H]43 | – | -11.9% [at 11.4 µM] (inactive) |
| CCSCC[C@H](N)C(=O)O | – | -18% [at 11.4 µM] (inactive) |
| CC(C)(C)NC[C@H](O)c1ccccc1Cl | – | -21.7% (inactive) |
| C[N+]1(C)C2CC(OC(=O)C(CO)c3ccccc3)CC1[C@@H]1O[C@H]21 (stereo not given in full) | inactive | – |
| C[C@@H]1O[C@H](O[C@H]2C[C@@H](O)[C@@]3(CO)[C@H]4[C@@H](O)C[C@]5(C)[C@@H](C6=CC(=O)OC6)CC[C@]5(O)[C@H]4CC[C@]3(O)C2)[C@@H](O)[C@H](O)[C@@H]1O | – | -10.4% [at 25.6 µM] (inactive) |
| O=c1ccc2[nH]cc(C3=CCNCC3)c2[nH]1 | 126 nM (active) | – |
| CN1CCN(c2ncc3ncc(=O)n(C)c3n2)CC1 | – | -10.5% (inactive) |
| C1CCc2nnnn2CC1 | – | 0.268% (inactive) |
| CC1=C(CC[C@H](C)CO)O[C@@H]2C[C@@H]3[C@H]4CC[C@H]5C[C@@H](O)CC[C@]5(C)[C@@H]4CC(=O)[C@@]3(C)[C@@H]12 | – | -3.33% [at 11.4 µM] (inactive) |
| O=C(Nc1ccc(F)cc1F)c1cccnc1Oc1cccc(C(F)(F)F)c1 | 1260 nM (active) | – |
| C[N+]1(C)CCN(c2ccccc2)CC1 | – | 32% (inactive) |
| COCC(=O)N1CCC2(CCCN(Cc3ccncc3)C2)CC1 | – | -34.1% (inactive) |
| O=C(O)Cc1ccc([N+](=O)[O-])cc1[N+](=O)[O-] | – | -28.8% [at 11.4 µM] (inactive) |
| C[C@@H]1[C@@H](C)N1C[C@H](O)Cn1ccnc1[N+](=O)[O-] (stereo not given in full) | – | 3.22% [at 11.4 µM] (inactive) |
| CN1C(=O)COc2c(C(=O)N[C@@H]3CN4CCC3CC4)cc(Cl)cc21 | – | -29.5% (inactive) |

| SMILES | AC50 | activity, negative = inhibition |
| --- | --- | --- |
| O=C1NCN(c2ccccc2)C12CCN(CCCOc1ccc(F)cc1)CC2 | – | -16.6% (inactive) |
| NC1=Nc2ccccc2Oc2ccccc21 | – | -23.9% (inactive) |
| C#CCN[C@@H](C)Cc1ccccc1 | – | 12.5% (inactive) |
| Cc1ccc(NC(=[OH+])c2cc3ccccc3cc2O)c(C)c1.Cc1ccc(NC(=[OH+])c2cc3ccccc3cc2O)c(C)c1.[Ni] | 2000 nM (active) | – |
| Clc1ccc(C2=CCC[C@H]3CC[C@@H]2N3)cn1 | – | 23.3% (inactive) |
| CCCCc1nc2ccccc2c(=O)n1-c1ccccc1[N+](=O)[O-] | 14100 nM (active) | – |
| c1ccc2c(N3CCNCC3)cccc2c1 | – | 41% (inactive) |
| Brc1c(NC2=NCCN2)ccc2nccnc12 | inactive | – |
| CC(C)CN1CC2(CCN(C(=O)c3ccncc3)CC2)C1 | – | -41.7% (inactive) |
| CCCn1c(C)c(C(=O)c2ccc3ccccc3c2)c2ccccc21 | 2000 nM (active) | – |
| O=C(Nc1cccc(F)c1)N1CC2(CCNCC2)C1 | – | -10.4% (inactive) |
| O=C1C2CCN(CC2)C1(CO)CO | 631 nM (active) | -4.59% [at 11.4 µM] (inactive) |
| N[C@H](CCCP(=O)(O)O)C(=O)O | – | -8.91% (inactive) |
| CN(C)CCCc1c[nH]c2ccccc12 | – | -13.7% [at 11.4 µM] (inactive) |
| N[C@H](CP(=O)(O)O)C(=O)O | – | 27% (inactive) |
| CC(C)n1cnc2c(C(=O)N[C@H]3CN4CCC3CC4)cc(Cl)cc21 | 1000 nM (active) | – |
| O=C(O)c1nn(Cc2ccc(Cl)cc2Cl)c2ccccc12 | inactive | – |
| O=C(Nc1cccc(F)c1)N1CC2(CCN(C(=O)Oc3ccccc3)CC2)C1 | – | -16.3% (inactive) |
| N=C1c2ccccc2CN1NC(=O)c1ccc(Cl)cc1 | – | 1.92% (inactive) |
